Screening results (PubChem)
Only some compounds are listed: those with a hit (about 0.3% of all), similar ones and a draw of the others.
NPYLR7 agonist: agonists of mosquito NPYLR7 receptor, primary screen, cell-based, Aedes aegypti, calcium fluorescence, mosquito biting behavior | hit rate 0.15% among 270,000 | activation, % at 10 µM | HEK293T NPYLR7/Galpha15, GCaMP6s calcium fluorescence | Aedes aegypti neuropeptide Y-like receptor 7 (NPYLR7); in the data active means activation above about 40%;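 further: 0% = vehicle and 100% = reference agonist at the receptor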
hcGAS lum: Primary biochemical luminescence assay for human cyclic GMP-AMP synthase inhibitors; hit rate 0.081% among 290,000; recombinant h-cGAS, ATP depletion, Kinase-Glo luminescence; inhibition, % at 12.5 µM; Q8N884;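 further: 0% = vehicle reaction and 100% = reaction without DNA for no activity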
Target sequence (Q8N884 whole entry, looked up): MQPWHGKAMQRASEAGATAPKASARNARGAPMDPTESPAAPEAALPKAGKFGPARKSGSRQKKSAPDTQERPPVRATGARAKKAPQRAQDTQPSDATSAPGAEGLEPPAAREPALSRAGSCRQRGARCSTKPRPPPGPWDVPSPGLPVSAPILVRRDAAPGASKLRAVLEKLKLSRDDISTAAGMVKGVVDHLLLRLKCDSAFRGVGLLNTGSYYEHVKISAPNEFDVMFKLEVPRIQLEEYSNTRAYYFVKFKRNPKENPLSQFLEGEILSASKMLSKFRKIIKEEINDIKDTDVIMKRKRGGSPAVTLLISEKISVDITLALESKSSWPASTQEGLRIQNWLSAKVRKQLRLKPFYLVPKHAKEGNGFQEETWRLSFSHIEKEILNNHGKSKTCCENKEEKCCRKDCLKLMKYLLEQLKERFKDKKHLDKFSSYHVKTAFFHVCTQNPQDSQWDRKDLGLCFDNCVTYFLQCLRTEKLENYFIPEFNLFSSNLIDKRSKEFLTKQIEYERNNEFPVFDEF
mcGAS lum: cyclic GMP-AMP synthase inhibitors, mouse, primary biochemical chemiluminescence. hit rate 0.15% among 160,000. recombinant cGAS, Kinase-Glo ATP depletion luminescence. inhibition, % at 12.5 µM;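 further: 0% = negative control wells and 100% = reference inhibitor with no enzyme activity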
An asterisk follows results filed as active; ! = not confirmed by another sample. Unless noted, no stated cut-off is given here; in the data, active means inhibition above about 40%; inactive means the rest.

How did O=C(O[C@@H]1Cc2c(O)cc(O)cc2O[C@@H]1c1ccc(O)c(O)c1)c1cc(O)c(O)c(O)c1 do in these assays?
NPYLR7 agonist: -5; hcGAS lum: 49*

What do the screens show for `Cc1ccc(NC(=S)NC(=O)c2cccs2)nc1`?
NPYLR7 agonist: 1; hcGAS lum: -6; mcGAS lum: -7

Results for CC1(C)CC2CC(C)(CN2CC(=O)Nc2ccc3c(c2)OCCO3)C1 (stereo unspecified) ?
NPYLR7 agonist: 0; hcGAS lum: -16; mcGAS lum: -6

What do the screens show for `COc1cccc(-c2csc(=Nc3ccccc3)n2N2CCOCC2)c1`?
NPYLR7 agonist: -6; hcGAS lum: -7; mcGAS lum: -8

What do the screens show for `CCN1CCc2c(sc(NC(=O)c3ccc(OC)cc3)c2-c2nc3ccccc3s2)C1`?
NPYLR7 agonist: 10; hcGAS lum: 0; mcGAS lum: -3

How did Cc1ccccc1CC(=O)N1CCC(n2cnc3ccc(F)cc32)CC1 do in these assays?
hcGAS lum: -6; mcGAS lum: -6

How did COc1ccccc1N=c1oc2cc(O)ccc2cc1-c1nc2ccccc2[nH]1 do in these assays?
NPYLR7 agonist: 81*; hcGAS lum: -4; mcGAS lum: -5

Results for Cn1c(-c2ccccc2F)nnc1S(=O)(=O)Cc1ccon1 ?
NPYLR7 agonist: 4; hcGAS lum: -2

What do the screens show for `NC(=O)n1c(O)c(C(=O)c2cccs2)c2cc(Cl)ccc21`?
NPYLR7 agonist: -3; hcGAS lum: 67*

How did CC(=NNc1ncnc2sc(C)c(C)c12)c1ccccn1 do in these assays?
NPYLR7 agonist: 59*; hcGAS lum: 45*

How did CCc1ccccc1Nc1nnc(SCC(=O)NC(C)C)s1 do in these assays?
NPYLR7 agonist: -1; hcGAS lum: -5; mcGAS lum: -4

Results for CCc1ccc(NC(=O)CSc2nc(=O)n(CCCN(CC)CC)c3c2CCC3)cc1 ?
NPYLR7 agonist: 5; hcGAS lum: 6; mcGAS lum: 0

Results for O=C1C(Cl)=CC(=NS(=O)(=O)c2ccccc2)C(Cl)=C1Cl ?
NPYLR7 agonist: -7; hcGAS lum: 59*; mcGAS lum: 59*

What do the screens show for `O[C@@H]1CN(Cc2ccc3c(c2)OCO3)CC[C@H]1c1ccc2c(c1)OCO2`?
NPYLR7 agonist: 2; hcGAS lum: -3

How did CCOc1ccc(C2=NC(=Cc3cc(OC)c4c(c3)OCCO4)C(=O)O2)cc1OCC do in these assays?
NPYLR7 agonist: 2; hcGAS lum: -6

How did CCOc1cc(C=C(C#N)S(C)(=O)=O)ccc1OC do in these assays?
NPYLR7 agonist: 6; hcGAS lum: -5; mcGAS lum: -5

How did Clc1ccc2c(-n3ccnc3)ccnc2c1 do in these assays?
NPYLR7 agonist: -11; hcGAS lum: 57*

What do the screens show for `NS(=O)(=O)c1ccc(CCN2C(=O)c3cccc4cccc(c34)C2=O)cc1`?
NPYLR7 agonist: -4; hcGAS lum: 1; mcGAS lum: -2

What do the screens show for `CC(=O)Nc1cccc(C(=O)NCc2cccnc2Oc2ccccc2)c1`?
NPYLR7 agonist: 16; hcGAS lum: -4

What do the screens show for `CN1CCc2c(sc(NC(=O)CN3C(=O)c4ccccc4C3=O)c2-c2nc3ccccc3s2)C1`?
NPYLR7 agonist: 2; hcGAS lum: 0; mcGAS lum: -6

What do the screens show for `COc1ccc(Cc2cnc(=O)[nH]c2N)cc1`?
NPYLR7 agonist: -5; hcGAS lum: -7

What do the screens show for `COc1ccc(/C=C2\Oc3c4c(cc(C)c3C2=O)OCN(Cc2ccncc2)C4)cc1`?
NPYLR7 agonist: -3; hcGAS lum: -3; mcGAS lum: -6

What do the screens show for `CCOC(=O)c1sc(NC(=O)CSc2nnc3ccccn23)c(C(=O)OCC)c1C`?
NPYLR7 agonist: -2; hcGAS lum: -6; mcGAS lum: -3

What do the screens show for `Cc1cc(C)nc(SCc2cc(=O)c(OC(=O)c3ccccc3Cl)co2)n1`?
NPYLR7 agonist: -13; hcGAS lum: -7; mcGAS lum: -5

What do the screens show for `CC1N(C)c2ccc(C=Cc3cc[n+](C)cc3)cc2C1(C)C` (stereo unspecified)?
NPYLR7 agonist: 67*; hcGAS lum: -16

What do the screens show for `Cc1cc(C)cc(N2C(=O)CSC2c2ccc(NC(=O)CCl)cc2)c1` (stereo unspecified)?
NPYLR7 agonist: -10; hcGAS lum: -3; mcGAS lum: 2

What do the screens show for `CCOC(=O)c1nc2ccccc2nc1N1CCN(C(=O)N2CCOCC2)CC1`?
NPYLR7 agonist: 52*; hcGAS lum: -6

How did c1cncc(-c2nccn2Cc2ccc(-n3cncn3)cc2)c1 do in these assays?
NPYLR7 agonist: 30; hcGAS lum: 0; mcGAS lum: -19
